Values joined by “and” are separate entries in the source; they are usually repeats but may differ in a detail not shown here. Identical values can stand only once. Active and inactive are the calls of the source. No stated cut-off is given here; in the data, active means inhibition above about 80%; inactive means the rest.

The first assay can be described thus: BT084 cell growth, single and combined drugs, ICGC_MB145, cisplatin and BGB IC40 combos (AID 1671461).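 Further: cells exposed to drugs for 96 hours; 0% = vehicle DMSO and 100% = high DMSO full killing control.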 Conditions: BT084 medulloblastoma cells, drug combinations, at 0.5 µM, stronger effect = higher value.
Turning to `CCCCCCNC(=O)n1cc(F)c(=O)[nH]c1=O`, the inhibition is -1.98% (inactive) and -19.4% (inactive).
In the case of `CCn1cc(C(=O)O)c(=O)c2cc(F)c(N3CCN(C)CC3)cc21`, the inhibition is -1.86% (inactive) and 3.84% (inactive).
On the same count and under the same terms, then `Cn1cnc([N+](=O)[O-])c1Sc1ncnc2nc[nH]c12`, with -16.8% (inactive) and 4.68% (inactive); and `O=c1[nH]cc(F)c(=O)[nH]1`, with -4.41% (inactive).

The same assay, now with this note: BT084 medulloblastoma cells, drug combinations, cisplatin combination, at 0.5 µM, stronger effect = higher value.
As to `CCCCCCNC(=O)n1cc(F)c(=O)[nH]c1=O`, the inhibition is -28.3% and -28.4%.
As for `CCn1cc(C(=O)O)c(=O)c2cc(F)c(N3CCN(C)CC3)cc21`, the inhibition is -11.9% and -2.51%.
For `Cn1cnc([N+](=O)[O-])c1Sc1ncnc2nc[nH]c12`, the inhibition is -15.8% and -6.89%.
`O=c1[nH]cc(F)c(=O)[nH]1`: the inhibition is -0.838%.

Staying with this assay, now noted: BT084 medulloblastoma cells, drug combinations, cisplatin combination, at 5 µM, stronger effect = higher value.
With `CCCCCCNC(=O)n1cc(F)c(=O)[nH]c1=O`, the inhibition is -14.4% and -69.9%.
Same read-out and setting: then `CCn1cc(C(=O)O)c(=O)c2cc(F)c(N3CCN(C)CC3)cc21`, with -69% and 6.95%.
As to `Cn1cnc([N+](=O)[O-])c1Sc1ncnc2nc[nH]c12`, the inhibition was -45.6% and -9.16%.
Regarding `O=c1[nH]cc(F)c(=O)[nH]1`, the inhibition is -20.1%.

Staying with this assay, now noted: BT084 medulloblastoma cells, drug combinations, measured here: BGB IC40 combination 0.05 uM, at 0.05 µM, stronger effect = higher value.
Take `CCCCCCNC(=O)n1cc(F)c(=O)[nH]c1=O`: the inhibition was -34% and -12%.
With `CCn1cc(C(=O)O)c(=O)c2cc(F)c(N3CCN(C)CC3)cc21`, the inhibition is -0.823% and 30.3%.
Still for that read-out and setting: the figure for `Cn1cnc([N+](=O)[O-])c1Sc1ncnc2nc[nH]c12` is 2.92% and 62.8%; for `O=c1[nH]cc(F)c(=O)[nH]1` it is 2.5%.

The same assay, now with this note: BT084 medulloblastoma cells, drug combinations, single agent, at 5 µM, stronger effect = higher value.
With `CCCCCCNC(=O)n1cc(F)c(=O)[nH]c1=O`, the inhibition is 6.42% and -7.55%.
`CCn1cc(C(=O)O)c(=O)c2cc(F)c(N3CCN(C)CC3)cc21`: the inhibition is -6.24% and -12.7%.
Take `Cn1cnc([N+](=O)[O-])c1Sc1ncnc2nc[nH]c12`: the inhibition is -13.5% and -5.72%.
In the case of `O=c1[nH]cc(F)c(=O)[nH]1`, the inhibition is -0.674%.

The nature of the next assay: RCMB18 cell growth, single agent and combined, cisplatin and BGB IC40 combos (AID 1671462).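 Further: cells exposed to compound for four days.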 Conditions: RCMB18 medulloblastoma cells, at 0.5 µM, stronger effect = higher value.
For `CCCCCCNC(=O)n1cc(F)c(=O)[nH]c1=O`, the inhibition was -8.71% (inactive) and -17.6% (inactive).
As to `CCn1cc(C(=O)O)c(=O)c2cc(F)c(N3CCN(C)CC3)cc21`, the inhibition was -15.3% (inactive) and 13.4% (inactive).
As for `Cn1cnc([N+](=O)[O-])c1Sc1ncnc2nc[nH]c12`, the inhibition was -11.9% (inactive) and -11.3% (inactive).
For `O=c1[nH]cc(F)c(=O)[nH]1`, the inhibition was 3% (inactive).

Still in this assay, the particulars now being: RCMB18 medulloblastoma cells, cisplatin combo, at 5 µM, stronger effect = higher value.
As to `CCCCCCNC(=O)n1cc(F)c(=O)[nH]c1=O`, the inhibition is -32.4% and 29.2%.
As to `CCn1cc(C(=O)O)c(=O)c2cc(F)c(N3CCN(C)CC3)cc21`, the inhibition was -13.1% and 21.2%.
On to `Cn1cnc([N+](=O)[O-])c1Sc1ncnc2nc[nH]c12`, for which the inhibition was 4.98% and -8.51%.
Turning to `O=c1[nH]cc(F)c(=O)[nH]1`, the inhibition stood at 11.8%.

Still in this assay, the particulars now being: RCMB18 medulloblastoma cells, measured here: BGB IC40 combination, at 0.05 µM, stronger effect = higher value.
With `CCCCCCNC(=O)n1cc(F)c(=O)[nH]c1=O`, the inhibition was -13.3% and -15%.
Turning to `CCn1cc(C(=O)O)c(=O)c2cc(F)c(N3CCN(C)CC3)cc21`, the inhibition is 11.2% and 6.78%.
Same read-out and setting: the figure for `Cn1cnc([N+](=O)[O-])c1Sc1ncnc2nc[nH]c12` is -6.18% and -2.54%; for `O=c1[nH]cc(F)c(=O)[nH]1` it is -17.4%.

The same assay, now with this note: RCMB18 medulloblastoma cells, measured here: combination with cisplatin, at 0.5 µM, stronger effect = higher value.
As for `CCCCCCNC(=O)n1cc(F)c(=O)[nH]c1=O`, the inhibition was -7.21% and -15.6%.
On the same count and under the same terms, then `CCn1cc(C(=O)O)c(=O)c2cc(F)c(N3CCN(C)CC3)cc21`, with -34.9% and 34.7%; and `Cn1cnc([N+](=O)[O-])c1Sc1ncnc2nc[nH]c12`, with -8.48% and -16.8%; and `O=c1[nH]cc(F)c(=O)[nH]1`, with 13.9%.

Staying with this assay, now noted: RCMB18 medulloblastoma cells, single agent, at 5 µM, stronger effect = higher value.
Take `CCCCCCNC(=O)n1cc(F)c(=O)[nH]c1=O`: the inhibition is 54.2% and -12.5%.
For the molecule `CCn1cc(C(=O)O)c(=O)c2cc(F)c(N3CCN(C)CC3)cc21`, the inhibition was -30.4% and 4.8%.
Consider `Cn1cnc([N+](=O)[O-])c1Sc1ncnc2nc[nH]c12`, for which the inhibition is -19.3% and -29.9%.
As for `O=c1[nH]cc(F)c(=O)[nH]1`, the inhibition was determined as 7.41%.

The next assay can be described thus: CRL1545 cell growth, single agent and combined, cisplatin and BGB IC20 combos (AID 1671464).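 Further: cells exposed to compound for 96 hours before readout; 0% = vehicle DMSO and 100% = high DMSO killing control.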 Conditions: CRL1545 osteosarcoma cells, at 0.5 µM, stronger effect = higher value.
Consider `CCCCCCNC(=O)n1cc(F)c(=O)[nH]c1=O`, for which the inhibition is -38.9% (inactive) and -6.62% (inactive).
`CCn1cc(C(=O)O)c(=O)c2cc(F)c(N3CCN(C)CC3)cc21`: the inhibition was -40.9% (inactive) and -9.39% (inactive).
Regarding `Cn1cnc([N+](=O)[O-])c1Sc1ncnc2nc[nH]c12`, the inhibition is -10.1% (inactive) and 15.6% (inactive).
Regarding `O=c1[nH]cc(F)c(=O)[nH]1`, the inhibition was -41.5% (inactive).

The assay is the same for the next values; noted with them: CRL1545 osteosarcoma cells, measured here: with BGB IC20 combination, at 0.5 µM, stronger effect = higher value.
Regarding `CCCCCCNC(=O)n1cc(F)c(=O)[nH]c1=O`, the inhibition is -31.2% and -14.7%.
For the molecule `CCn1cc(C(=O)O)c(=O)c2cc(F)c(N3CCN(C)CC3)cc21`, the inhibition was -21.3% and -8%.
Take `Cn1cnc([N+](=O)[O-])c1Sc1ncnc2nc[nH]c12`: the inhibition is 23.3% and -13%.
Regarding `O=c1[nH]cc(F)c(=O)[nH]1`, the inhibition is -0.875%.

Staying with this assay, now noted: CRL1545 osteosarcoma cells, measured here: with cisplatin IC20 combination, at 0.5 µM, stronger effect = higher value.
Regarding `CCCCCCNC(=O)n1cc(F)c(=O)[nH]c1=O`, the inhibition is -45.1% and -2.6%.
As for `CCn1cc(C(=O)O)c(=O)c2cc(F)c(N3CCN(C)CC3)cc21`, the inhibition is -50.7% and -12.6%.
Take `Cn1cnc([N+](=O)[O-])c1Sc1ncnc2nc[nH]c12`: the inhibition was -26.8% and 29.9%.
Take `O=c1[nH]cc(F)c(=O)[nH]1`: the inhibition was -61.8%.

The same assay, now with this note: CRL1545 osteosarcoma cells, single agent, at 0.05 µM, stronger effect = higher value.
With `CCCCCCNC(=O)n1cc(F)c(=O)[nH]c1=O`, the inhibition was -9.97% and 20.9%.
Regarding `CCn1cc(C(=O)O)c(=O)c2cc(F)c(N3CCN(C)CC3)cc21`, the inhibition was 3.45% and -1.09%.
On to `Cn1cnc([N+](=O)[O-])c1Sc1ncnc2nc[nH]c12`, for which the inhibition was 10.6% and 46.1%.
On to `O=c1[nH]cc(F)c(=O)[nH]1`, for which the inhibition is -3.52%.

The assay is the same for the next values; noted with them: CRL1545 osteosarcoma cells, single agent, at 5 µM, stronger effect = higher value.
`CCCCCCNC(=O)n1cc(F)c(=O)[nH]c1=O`: the inhibition was -10.7% and 10.5%.
With `CCn1cc(C(=O)O)c(=O)c2cc(F)c(N3CCN(C)CC3)cc21`, the inhibition is -27.1% and 1.32%.
On to `Cn1cnc([N+](=O)[O-])c1Sc1ncnc2nc[nH]c12`, for which the inhibition is 25.6% and 21%.
Consider `O=c1[nH]cc(F)c(=O)[nH]1`, for which the inhibition stood at 15.8%.

As a reminder, the inhibition is the change of the read-out against control, counted positive when it falls.

Source of the values: PubChem BioAssay.
